Several values for one entry are separate records, joined by “and”; a condition that tells them apart may be missing. Equal values may be shown once. Activity calls are given as the source filed them. Calls come from the whole dose curve; as a rule, active = well fitted activation curve with a large enough effect; inconclusive = small, poorly fitted or top-dose-only effect; inactive = flat fitted curve, though single readings scatter.
Each compound was assayed against Peroxisome proliferator-activated receptor alpha (Homo sapiens) (UniProt Q07869) (assay: qHTS assay for small molecule agonists of the peroxisome proliferator-activated receptor alpha (PPARalpha) signaling pathway (AID 651778; for max response: % of control where 0% means no effect)). Conditions: PathHunter PPARalpha complementation, chemiluminescence, 6 h; max response: active compounds read high.
Peroxisome proliferator-activated receptor alpha (Homo sapiens), sequence (Q07869 whole entry, looked up): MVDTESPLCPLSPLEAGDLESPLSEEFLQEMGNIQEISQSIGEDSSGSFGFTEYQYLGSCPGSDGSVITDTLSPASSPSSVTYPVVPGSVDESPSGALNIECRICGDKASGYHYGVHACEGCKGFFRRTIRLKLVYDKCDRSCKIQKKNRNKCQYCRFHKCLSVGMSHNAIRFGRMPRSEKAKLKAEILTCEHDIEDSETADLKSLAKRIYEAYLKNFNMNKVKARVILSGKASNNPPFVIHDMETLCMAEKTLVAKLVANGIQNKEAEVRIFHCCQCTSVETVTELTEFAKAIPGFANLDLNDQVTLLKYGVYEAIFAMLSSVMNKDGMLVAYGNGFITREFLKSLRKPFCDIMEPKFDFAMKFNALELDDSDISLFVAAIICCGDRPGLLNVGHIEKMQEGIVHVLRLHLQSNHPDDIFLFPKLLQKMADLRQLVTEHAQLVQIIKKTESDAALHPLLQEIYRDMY
How it was run: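 Chemiluminescence from complemented enzyme reported PPARalpha activation in cells after 6 hr of compound treatment at 37 C. The detection reagent was incubated for 60 min at room temperature, and compounds were scored as agonists.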
Oc1ccc2cc(SSc3ccc4cc(O)ccc4c3)ccc2c1 was tested, and the max response was -7.41% (inactive). For Nc1ccc2cc3ccccc3cc2c1, the max response was -3.75% (inactive). With CN(C)c1ccc(C2(c3ccc(N(C)C)cc3)OC(=O)c3cc(N(C)C)ccc32)cc1 the max response was -2.57% (inactive). In the case of Cc1cc(Nc2ccc(O)cc2)ccc1N, the max response is reported as -7.64% (inactive). In the case of CO[C@H]1/C=C/O[C@@]2(C)Oc3c(C)c(O)c4c(O)c(c5c(c4c3C2=O)NC2(CCN(CC(C)C)CC2)N=5)=NC(=O)/C(C)=C\C=C\[C@H](C)[C@H](O)[C@@H](C)[C@@H](O)[C@@H](C)[C@H](OC(C)=O)[C@@H]1C, the max response is reported as -2.63% (inactive). Cc1cc(O)c(C(C)(C)C)cc1Sc1cc(C(C)(C)C)c(O)cc1C was tested, and the Potency was 11.2 µM (active) and 4.47 µM (active). C=C(C)c1ccccc1 was tested, and the max response was -0.0788% (inactive). For Cc1ccc(S(=O)(=O)Oc2ccc(N=Nc3ccc(-c4ccc(N=Nc5c(O)ccc6cc(S(=O)(=O)O)cc(S(=O)(=O)O)c56)c(C)c4)cc3C)cc2)cc1, the max response was -11.2% (inactive). For O=C1OC2(c3cc(Br)c(O)c(Br)c3Oc3c2cc(Br)c(O)c3Br)c2c(Cl)c(Cl)c(Cl)c(Cl)c21, the max response was 0.0759% (inactive). In the case of c1cc(OCC2CO2)cc(OCC2CO2)c1 (configuration not stated), the max response is reported as -3.13% (inactive) and -3.49% (inactive). With ClC1=C(Cl)C(Cl)(Cl)C(Cl)=C1Cl the max response was -0.568% (inactive) and 0.283% (inactive). C=CC(=O)OCCOCCOC(=O)C=C was tested, and the max response was -4.05% (inactive). C/C=C1\C(=O)C[C@H]2[C@@H]3CCC4=CC(=O)CC[C@]4(C)[C@H]3CC[C@]12C was tested, and the max response was -3.35% (inactive). For O=C1OC(O)C(C(Cl)Cl)=C1Cl (configuration not stated), the max response was -7.18% (inactive). With CNc1ccc(O)cc1 the max response was -6.09% (inactive). With CC(=O)Nc1ccc(C(=O)CCl)cc1 the max response was -5.76% (inactive) and -2.53% (inactive). For CCC(C)Nc1ccc(NC(C)CC)cc1 (configuration not stated), the max response was -4.78% (inactive) and -5% (inactive). In the case of O=C=Nc1ccc(Cc2ccc(N=C=O)cc2)cc1, the max response is reported as -0.535% (inactive) and -0.74% (inactive). For c1ccc2c(c1)ccc1cc3c(ccc4ccccc43)cc12, the max response was -1.24% (inactive). With CC/C(=C(\c1ccccc1)c1ccc(OCCN(C)C)cc1)c1ccc(O)cc1 the max response was -3.76% (inactive). In the case of c1ccc2c(c1)-c1cccc3c1c-2cc1ccccc13, the max response is reported as -0.066% (inactive) and -2.89% (inactive). In the case of O=Cc1ccc(Cl)c(Cl)c1, the max response is reported as 1.8% (inactive).

Source: PubChem BioAssay (NCATS)
Potency is the fitted concentration of half-maximal effect.
